# Experimental data: PubChem BioAssay
# Unmarked numbers belong to inactive results.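 The calls were made as follows: active = inhibition at or above 50% relative to wild type and mutant plate controls; inactive = inhibition below 50%.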
# Test: loss of swimming-algae plug formation – whole organism, Chlamydomonas reinhardtii, WT vs cilia-less mutant, absorbance, 96-well, primary screen (AID 463189);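 also: 0% = wild type cc124 cells in DMSO and 100% = ciliumless bld1 mutant cells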
# Settings: Chlamydomonas reinhardtii gravitaxis, OD600 absorbance, 2 days; at 10 µM; hits give high values
row,SMILES,inhibition [%]
1,NC(CCP(=O)(O)O)C(=O)O (configuration not stated),17.2
2,O=C(O)Cc1cnc[nH]1,2.27
3,NCC#Cc1ccccc1,1.68
4,Oc1cc2c(cc1O)[C@H]1c3ccccc3CN[C@@H]1CC2,-2.75
5,N[C@@H](Cn1ccc(=O)[nH]c1=O)C(=O)O,-4.9
6,C=CCN1CC[C@]23CCCCC2[C@H]1Cc1ccc(O)cc13 (some centres not stated),7.64
7,NC(CP(=O)(O)O)C(=O)O (configuration not stated),5.89
8,O=C(O)CC[N+](=O)[O-],2.51
9,CCCN(CCC)[C@@H]1CCc2ccc(O)cc2C1,-3.45
10,C#CCN[C@H](C)Cc1ccccc1,20.4
11,O=C(CCCN1CCC2(CC1)C(=O)N(CCc1ccc(N=C=S)cc1)CN2c1ccccc1)c1ccc(F)cc1,2.53
12,CCCN(CCC)CCc1c[nH]c2ccc(C(N)=O)cc12,-0.498
13,CCN(CC)C(=O)N[C@H]1C=C2c3cccc4[nH]cc(c34)C[C@H]2N(C)C1,8.76
14,CN[C@@H](C)[C@H](O)c1ccccc1,-4.11
15,CP(=O)(O)C1=CCNCC1,10
16,COc1ccc(CCN)cc1O,4.96
17,COc1ccc2[nH]c3c(c2c1)CCNC3,-4.14
18,c1ccc2cc(CC3=NCCN3)ccc2c1,1.93
19,Cc1nccc2c1[nH]c1ccccc12,10.4
20,CC(C)NC(C)Cc1ccc(I)cc1 (configuration not stated),22.2
21,C[C@H](N)CN1CCc2ccc(Br)cc21,-3.37
22,CC[C@@H](CO)NC(=O)[C@@H]1C=C2c3cccc4[nH]cc(c34)C[C@H]2N(C)C1,-0.368
